# Measured values as given in PubChem BioAssay.
# Biological target: Torsin-1A (Homo sapiens) (UniProt O14656)
# Test: TOR1A wild-type binding on microarray – cell lysate, small-molecule microarray, lysate, 635/667 nm, primary screen (AID 1149)
# Conditions: COS7 hTOR1A-WT lysate, 635 nm fluorescence, higher = more signal
# Chain of Torsin-1A (Homo sapiens) (O14656 whole entry, looked up): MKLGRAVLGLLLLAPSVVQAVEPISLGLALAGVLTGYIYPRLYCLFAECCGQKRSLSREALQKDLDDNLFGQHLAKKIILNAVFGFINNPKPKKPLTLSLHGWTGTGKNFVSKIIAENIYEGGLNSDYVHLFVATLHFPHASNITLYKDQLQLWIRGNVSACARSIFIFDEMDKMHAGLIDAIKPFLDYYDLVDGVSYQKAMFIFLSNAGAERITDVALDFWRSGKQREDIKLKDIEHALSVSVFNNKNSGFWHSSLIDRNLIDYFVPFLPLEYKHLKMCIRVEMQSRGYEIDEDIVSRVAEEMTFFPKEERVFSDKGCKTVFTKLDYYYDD
row,Compound,composite z-score
1,COCCOC(=O)N1C(=O)[C@@]2(c3cc(C#CCC(C(=O)OC)C(=O)OC)ccc31)[C@H](c1ccccc1OCCO)N1[C@H](c3ccccc3)[C@H](c3ccccc3)OC(=O)[C@H]1[C@@H]2C(=O)N1CCN(c2ncccn2)CC1,1.01
2,C=CCC(OC(C)=O)[C@@H]1[C@@H](N(Cc2ccc(-c3ccccc3)cc2)C(=O)c2cccc3ccccc23)c2cc(OCCCO)ccc2N1C(=O)c1ccc(-c2ccccc2)cc1 (some centres not stated),-0.0396
3,O=C(NCCO)C1=C[C@H](Oc2ccccc2I)[C@@H](O)[C@H](N(Cc2ccco2)C(=O)Cc2ccccc2)C1,0.303
4,C#C[C@H](O[Si](C#Cc1ccc(Oc2ccccc2)cc1)(C(C)C)C(C)C)c1ccccc1,1.38
5,CC1CC/C=C\[C@H]2OC34C=CCN(Cc5ccccc5)C(=O)[C@H]3N(CCCO)C(=O)[C@@H]4C2C(=O)O1 (some centres not stated),-0.681
6,CCOC(=O)C[C@H]1[C@H](OC(=O)c2ccc(C(=O)c3ccccc3)cc2)[C@@H](NC(=O)c2ccccc2)c2cc(OCCCO)ccc2N1C(=O)Cc1ccc(OC)cc1,-0.0962
7,CC(C)CNC(=O)[C@@]1(Cc2ccccc2I)c2ccccc2C(=O)N(C2CCCCC2)[C@H]1c1ccc(CO)cc1,0.222
8,Cc1ccc(S[C@]2(C(=O)NCCCN(C)C)CC(=O)N(Cc3ccccc3C(F)(F)F)[C@@H]2c2ccc(CO)cc2)cc1,-0.544
9,C=CC[C@]1(C(=O)NCCCOC)N=C(c2ccc(OCCCO)cc2)O[C@H]1c1ccccc1CN=[N+]=[N-],0.883
10,Cc1ccc(S[C@]2(C(=O)NCCCN(C)C)CC(=O)N(Cc3cc(C(F)(F)F)cc(C(F)(F)F)c3)[C@@H]2c2ccc(CO)cc2)cc1,-0.0089
11,CCCC[C@H]1OB(O)C[C@H]2C1=C(COC)Cn1c(=O)n(-c3ccccc3)c(=O)n12,0.0681
12,COc1ccc(/C=C/C=O)cc1,-0.238
13,NC(=O)NCC#Cc1ccc2c(c1)[C@]1(C(=O)N2)[C@H](c2ccccc2OCCO)N2[C@H](c3ccccc3)[C@H](c3ccccc3)OC(=O)[C@H]2[C@@H]1C(=O)Nc1nc2ccccc2s1,-0.671
14,C=CCC(OC(C)=O)[C@@H]1[C@@H](N(Cc2ccc(-c3ccccc3)cc2)C(=O)c2ccc(-c3ccccc3)cc2)c2cc(OCCCO)ccc2N1C(=O)Cc1ccc2ccccc2c1 (some centres not stated),-0.395
15,Cc1ccc(N2C(=O)c3ccccc3[C@@H](C(=O)NC3CC3)[C@@H]2c2ccc(CO)cc2)nc1,1.23
16,COCCCNC(=O)[C@@]1(C)c2ccccc2C(=O)N(C(C)C)[C@H]1c1ccc(CO)cc1,-0.277
17,COC(=O)[C@@]1(Cc2ccc(OC)cc2)[C@@H]2C(=CC(=O)[C@H]2CC(=O)C(=O)N2CCCC2)CN1C(=O)c1ccccc1,-0.234
18,C=C(COC)/C(=C/C[C@@H](OC(=O)c1ccncc1)c1ccc(CO)o1)c1cc(C(=O)OC)ccc1OC,1.1
19,NC(=O)NCC#Cc1ccc2c(c1)[C@]1(C(=O)N2)[C@H](C(=O)Nc2nc3ccccc3s2)[C@H]2C(=O)O[C@H](c3ccccc3)[C@H](c3ccccc3)N2[C@@H]1c1ccccc1OCCO,-0.3
20,COc1ccc(C(=O)Nc2ccc(CN3C(=O)[C@]4(O[C@H](CCO)[C@@H]([Si](C)(C)c5ccc(OC)cc5)[C@@H]4C)c4ccccc43)cc2)cc1,0.108
21,COc1cc2c(cc1OC)CN(C(=O)[C@@H]1[C@H]3C(=O)O[C@H](c4ccccc4)[C@H](c4ccccc4)N3[C@H](c3ccc(O)cc3)[C@@]13C(=O)Nc1ccccc13)CC2,1.05
22,[N-]=[N+]=Nc1ccccc1[C@@H]1OC(c2ccc(OCCCO)cc2)=N[C@]1(CCS(=O)(=O)c1ccccc1)C(N)=O,0.641
23,COC(=O)[C@@]1(Cc2ccc(F)cc2)[C@H]2c3cc(C(=O)N4CCCC4)n(CCCNc4ncc(C(F)(F)F)cc4Cl)c3C[C@H]2CN1C(=O)c1ccccc1,-0.107
24,[N-]=[N+]=Nc1ccccc1[C@@H]1OC(c2ccc(OCCCO)cc2)=N[C@]1(Cc1ccccc1)C(=O)N1CCOCC1,0.311
25,C=CCC(OC(C)=O)[C@@H]1[C@@H](N(Cc2ccc(-c3ccccc3)cc2)C(=O)Cc2ccc(OC)cc2)c2cc(OCCCO)ccc2N1C(=O)Cc1ccc2ccccc2c1 (some centres not stated),-0.921
26,CC1(C)C2C=C(C(O)C3C=CC4C(=O)NC(=O)C4N3Nc3ccc(Cl)cc3Cl)C[C@@H]1C2 (some centres not stated),-0.0995
27,CO[C@H]1O[C@H](CO)[C@@H](OC(=O)Nc2cccc(F)c2)[C@H](OC(=O)Nc2ccccc2)[C@@H]1OC(=O)Nc1ccccc1,0.434
